Compound activity deposited in PubChem BioAssay by National Center for Advancing Translational Sciences (NCATS).
G9a block – G9a (human) methyltransferase inhibition; Q96KQ7; G9a H3K9 monomethylation, AlphaScreen, 2 h; Potency, µM (highest dose often 102 µM), most hits filed as inhibitors; 8.8% of 350,000 active; AID 504332; also: nearly all actives have a fitted effect of over 75% in size
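Methyltransferase reactions run at room temperature for 2 h (20 nM enzyme, 500 nM biotin-H3K9 peptide, 20 uM SAM) after a 15 min compound preincubation; product detected by AlphaScreen beads and anti-H3K9me1 antibody.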
Sfp inh – inhibitors of Bacillus subtilis Sfp phosphopantetheinyl transferase; Potency, µM, most hits filed as inhibitors; Biochemical Sfp PPTase activity, qHTS; 3.5% of 310,000 active; Q9F4F7;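 also: the enzyme is Sfp with the accession as filed and its product quenches rhodamine fluorescence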
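Fluorescence-quenching assay: 15 nM Sfp-PPTase preincubated 15 min at room temperature with compound, then 5 uM rhodamine-CoA and 12.5 uM BHQ-2-labelled YbbR peptide added. Fluorescence (ex 525/em 598 nm) read at start and after 30 min; difference gives rate.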
VDR inhibitor – vitamin D3 receptor (human) inhibition; P11473; VDR-SRC2-3 peptide fluorescence polarization, 2 h; Potency, µM, most hits filed as inhibitors; 0.93% of 400,000 active
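The screen uses fluorescence polarization to detect compounds that interfere with recruitment of the SRC2-3 coactivator peptide to VDR; plates are read after 2 h at room temperature.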
ALOX12 inh – inhibitors of human 12S-lipoxygenase ALOX12. P18054. 1.1% of 580,000 active. purified 12hLO, xylenol orange hydroperoxide absorbance. Potency, µM (titrated, usually from 108 µM), usual class: inhibitors
Target sequence (P18054 whole entry, looked up): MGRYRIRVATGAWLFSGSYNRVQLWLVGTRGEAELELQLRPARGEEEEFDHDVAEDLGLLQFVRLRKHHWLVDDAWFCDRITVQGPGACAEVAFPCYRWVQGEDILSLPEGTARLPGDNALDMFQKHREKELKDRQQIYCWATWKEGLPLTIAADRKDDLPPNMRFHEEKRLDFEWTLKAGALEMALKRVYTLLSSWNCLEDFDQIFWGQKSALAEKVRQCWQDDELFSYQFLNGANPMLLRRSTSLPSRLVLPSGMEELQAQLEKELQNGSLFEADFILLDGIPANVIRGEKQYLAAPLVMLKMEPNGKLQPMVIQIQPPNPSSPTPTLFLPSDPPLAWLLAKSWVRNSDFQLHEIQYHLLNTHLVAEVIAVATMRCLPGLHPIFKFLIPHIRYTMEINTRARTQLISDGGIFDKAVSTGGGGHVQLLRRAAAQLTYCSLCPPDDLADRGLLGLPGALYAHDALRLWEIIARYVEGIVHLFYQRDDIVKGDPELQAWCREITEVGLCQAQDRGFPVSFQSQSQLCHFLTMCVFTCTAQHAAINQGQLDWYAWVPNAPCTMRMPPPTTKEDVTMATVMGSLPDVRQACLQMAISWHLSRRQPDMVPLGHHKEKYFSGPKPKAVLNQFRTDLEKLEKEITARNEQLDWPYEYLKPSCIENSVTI
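Purified human 12hLO at 150 nM in 25 mM Hepes, 0.01% Triton X-100, pH 7.0, preincubated 15 min at room temperature with compound. Reaction started with 40 uM arachidonic acid, 30 min at room temperature. Hydroperoxide measured by Fe-xylenol orange, 573/405 nm absorbance ratio.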
GRP78 ERSR act – induces the endoplasmic reticulum stress response in human glioma cells; U87-MG GRP78 promoter luciferase reporter, 16 h; Potency, µM, most hits filed as activators; 0.02% of 420,000 active; AID 602332; also: series mostly up to about 76 µM; nearly all actives have a fitted effect of over 35% in size
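Stably transfected U87-MG human glioma cells carrying a GRP78-based luminescent sensor were seeded at 1000 cells/well, pin-dosed with compounds and incubated 16 h. Luciferase reagent was then added, and end-point luminescence was read after 10 min at room temperature.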
Numbers stand for hits; - = inactive; ? = inconclusive; . = not tested or not shown; ! = not active in a repeat; [ ] = another dose, or the depositor's remark. The entries come from a sample that favours hits as a whole. Calls follow the shape of the dose curve; as a rule, active = well fitted curve in the direction sought with a large enough effect; inconclusive = small, poorly fitted or top-dose-only effect, or another doubt; inactive = no such curve, though single readings can be large; an effect the other way counts as inactive or inconclusive.

SMILES | G9a block | Sfp inh | VDR inhibitor | ALOX12 inh | GRP78 ERSR act
COc1ccc2c(c1)C1(CCN(C(=O)c3cccc(N(C)C)c3)C1)C(=O)N2C (stereo not drawn) | . | . | . | - | .
CN1C(=O)N(C)C(=O)C2(Cc3cc([N+](=O)[O-])ccc3N(C)C2)C1=O | - | - | - | - | -
Cc1ccc(N2C(=O)/C(=C/c3ccc(CN(CCC#N)S(C)(=O)=O)o3)C(=O)NC2=S)cc1 | 7.94µM | 20µM | ? | . | -
Cc1cc(C(=O)NCc2c(C)ncc3c2CCNC3)n[nH]1 | . | . | . | - | .
CCN(CCCNS(=O)(=O)c1ccc2c(c1)oc(=O)n2C)c1cccc(C)c1 | 14µM | - | ? | - | -
Cc1c(C(=O)Nc2cccc(C(F)(F)F)c2)cc(-c2ccccc2)n1CCCN1CCOCC1 | . | . | . | - | .
COc1ccccc1N1CCN(C[C@H]2CN3CC[C@H]2C[C@@H]3CNC(=O)Nc2cccc(C#N)c2)CC1 | . | . | . | - | .
O=c1[nH]c(O)c(C=Nc2ccccc2[N+](=O)[O-])c(=O)[nH]1 | 70.8µM | - | . | . | .
Cc1cccc(N2C(=O)NC(=O)/C(=C\c3ccc(N4CCOCC4)cc3)C2=O)c1 | ? | 25.1µM | - | ? | -
C#C[C@H]1CN2CC[C@H]1C[C@@H]2CNCc1ccc(C(F)(F)F)cc1 | . | . | . | - | .
COc1ccc2c(c1)C1(CCN(C(=O)c3ccccc3Br)C1)C(=O)N2 (stereo not drawn) | . | . | . | 32µM | .
CCC1CCCCN1C(=O)CCl (stereo not drawn) | . | . | . | - | .
COc1ccc(N2C(=O)/C(=C/c3cccs3)C(=O)NC2=S)cc1 | 7.08µM | 8.91µM | - | 28.2µM | -
CN1CC(C(=O)c2ccc(F)cc2)C(c2c(F)cccc2Cl)C1 (stereo not drawn) | - | - | - | - | -
Cc1nc(-c2cccs2)cc([C@H]2CN3CC[C@H]2C[C@@H]3CO)n1 | . | . | . | - | .
Cc1nc(-c2ccccc2)cc([C@H]2CN3CC[C@H]2C[C@@H]3CNC(=O)NC(C)C)n1 | . | . | . | 25µM | .
COc1ccccc1CCNCc1cccc(C(F)(F)F)c1 | 71µM | - | - | ? | -
Cc1nn(Cc2ccccc2)c(C)c1C=C1C(=O)NC(=O)NC1=O | - | - | - | - | -
CN1C(=O)C(=Cc2ccccc2OCCOc2ccc([N+](=O)[O-])cc2)C(=O)N(C)C1=O | 10µM | 71µM | ? | ? | -
COc1ccc(CCNCc2ccc(Cl)cc2)cc1 | . | . | . | 14µM | .
CC(C)=CCCC1(C)C=Cc2c(O)c3c(c(CC=C(C)C)c2O1)OC12C(=CC4CC1C(C)(C)OC2(C/C=C(/C)C(=O)O)C4=O)C3=O (stereo not drawn) | -[2.33 µM] | - | 2.2µM | . | -
CCS(=O)(=O)N1CC(COC)C2(CCNCC2)C1 (stereo not drawn) | . | . | . | - | .
CC(C)=CCCC(C)C1CC[C@@]2(C)C3=C(CC[C@@]12C)C1(C)CCC(O)C(C)(C)C1CC3 (stereo partly drawn) | . | - | 35.5µM | . | -
CCS(=O)(=O)N1CCN(C2CCC(C)CC2)CC1 (stereo not drawn) | 5.62µM | - | - | ? | -
Cc1ccc(C(C)C)c(OCC#CCN2CCCC2)c1 | 10µM | ? | - | ? | -
SMILES | G9a block | Sfp inh | VDR inhibitor | ALOX12 inh | GRP78 ERSR act
O=C(COC(=O)C(O)(c1ccccc1)c1ccccc1)c1c[nH]c2ccccc12 | . | . | . | - | .
CN1CCN(c2ccc([N+](=O)[O-])c(N3CCCCC3)c2)CC1 | 56µM | - | - | - | -
NC(=O)CI | 2.4µM | . | 79µM | - | -
FC(F)(F)CN1C2CCC1CN(c1nc(Cl)nc3nc[nH]c13)C2 | . | . | . | -[6.33 µM] | .
Cc1ccc(N/N=C/c2c(O)n(-c3ccccc3)c(=O)[nH]c2=O)cc1 | 3.16µM | - | - | ? | -
COc1cc(C(=O)Nc2ccc(Br)cc2C(=O)c2ccccc2Cl)cc(OC)c1OC | - | - | - | - | -
CC(C)CN1Cc2ccccc2-n2ccnc2C12CCN(C(=O)c1ccco1)CC2 | . | . | . | - | .
O=c1[nH]c(=S)n(-c2cccc(Cl)c2)c(O)c1/C=N/N1CCOCC1 | ? | - | - | ? | -
Cc1cccc(OCCn2c(=O)oc3ccc(C)cc32)c1 | - | - | - | - | -
O=c1[nH]c(=S)[nH]c(O)c1N=Nc1ccc(SC(F)F)cc1 | 45µM | - | - | ? | -
O=C(O)c1cccc2c1NC(C(=O)O)C1CC(Sc3ccccc3[N+](=O)[O-])C(Cl)C21 (stereo not drawn) | 10µM | 25µM | - | 3.2µM | -
CCCCCCOc1ccc(CN2CCN(CC)CC2)cc1 | 56.2µM | - | - | ? | -
O=c1[nH]c(=O)n(CCC2=CCCCC2)c(O)c1C=NCc1cccnc1 | 50.1µM | - | - | - | -
Cc1ccc(/C=C2\C(=O)NC(=S)N(c3ccc(F)cc3)C2=O)o1 | 3.98µM | 44.7µM | - | ? | -
CC(C)N1CCN(c2ccc(O)cc2)CC1 | 8.9µM | - | - | ? | -
CC[C@H]1CN2CC[C@H]1C[C@@H]2CNCc1cc2ccccc2o1 | . | . | . | - | .
CCOc1cc2c(cc1OCC)-n1cccc1C(c1cc(C)c(OC)cc1C)NC2 (stereo not drawn) | 50.1µM | ? | - | - | -
Cc1ccc(N2C(=O)NC(=O)/C(=C\c3cc(C)n(-c4sc5c(c4C#N)CCCC5)c3C)C2=O)cc1 | ? | 40µM | 45µM | 35µM | -
CCOc1cc(C=C2C(=O)NC(=S)NC2=O)ccc1O | . | . | ? | - | -
Nc1ncccc1CN1CC[C@H]2NCCC[C@]2(C(=O)O)C1 | . | . | . | - | .
C[C@@H]1O[C@@H](O[C@H]2CC[C@@H](O[C@H]3[C@H](O)C[C@H](c4ccc5c(c4O)C(=O)C4=C(C5=O)[C@@]5(O)C(=O)C[C@](C)(O[C@H]6CC[C@H](O[C@H]7C=CC(=O)[C@H](C)O7)[C@H](C)O6)C[C@@]5(O)C=C4)O[C@@H]3C)O[C@H]2C)C=CC1=O | . | 5µM | 2µM | - | -
CN(C)c1ccc(NC(=O)CN2C(=O)CN=C(c3ccccc3)c3cc(Cl)ccc32)cc1 | 40µM | 79µM | - | - | -
Cn1c(SCC(=O)N2CCOCC2)nnc1-c1cccc(NC(=O)c2ccccc2)c1 | 10µM | - | - | - | -
COc1ccc2c(c1)CCC1C2CC[C@@]2(C)C1CC[C@@H]2NCCCCCCN1C(=O)C=CC1=O (stereo partly drawn) | 2.5µM | . | - | . | -
N#CCn1c(CCl)nc2ccccc2c1=O | 56µM | - | - | - | -
Cc1cc(C)cc(OCCOc2cccc(C=C3C(=O)NC(=O)NC3=O)c2)c1 | - | 50µM | ? | 13µM | -
O=C(NC(O)C(Cl)(Cl)Cl)c1ccco1 (stereo not drawn) | . | . | . | - | .
C=CCNC(=O)NC[C@H]1C[C@@H]2CCN1C[C@@H]2c1cc(C(CC)CC)nc(-c2ccncc2)n1 | . | . | . | - | .
COc1cc2c(cc1OCc1ccncc1)NC(=O)C21CCN(Cc2ccncc2)CC1 | . | . | . | - | .
